In the library only some 10% were active in any assay of this set; here they are far more common.
G9a inh – G9a (human) methyltransferase inhibition | AID 504332 | Q96KQ7 | G9a H3K9 monomethylation, AlphaScreen, 2 h | Potency, µM (series often up to 102 µM), inactives show at the highest dose activity, negative = inhibition, actives largely listed as inhibitors | 350,000 compounds, 8.8% hits; note: potency is the fitted concentration of half-maximal effect; % is set by controls: 0 for no effect and ±100 for the full control effect; nearly all actives have a fitted effect of over 75% in size
Target sequence (Q96KQ7 913-1193 limits assumed): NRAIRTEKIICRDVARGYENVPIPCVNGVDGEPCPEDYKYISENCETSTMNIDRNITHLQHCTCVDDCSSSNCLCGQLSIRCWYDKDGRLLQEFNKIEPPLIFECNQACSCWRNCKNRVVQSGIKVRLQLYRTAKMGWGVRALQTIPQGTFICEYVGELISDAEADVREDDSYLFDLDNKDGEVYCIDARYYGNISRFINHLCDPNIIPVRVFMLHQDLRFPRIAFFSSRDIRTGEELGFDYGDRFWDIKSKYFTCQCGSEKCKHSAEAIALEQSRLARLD
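Chemiluminescent proximity detection of H3K9 monomethylation, read after 10 min bead incubation in the dark. Reaction: 20 nM G9a, 500 nM biotin-H3K9 peptide, 20 uM SAM cofactor, 2 h, room temperature, following 15 min enzyme-compound preincubation.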
BAZ2B inh – BAZ2B (human) inhibition | Potency, µM (doses to about 114 µM), without a hit: top-dose activity change, negative = inhibition, actives largely listed as inhibitors | 360,000 compounds, 4.4% hits | AID 504333 | Q9UIF8 | AlphaScreen BAZ2B-H3K14Ac peptide displacement; note: potency is the fitted concentration of half-maximal effect; % is set by controls: 0 for no effect and ±100 for the full control effect; nearly all actives have a fitted effect of over 60% in size
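AlphaScreen luminescence quantifies BAZ2B engagement of H3K14Ac peptide; the protein and biotinylated peptide are both at 50 nM final, buffer PBS pH 7.4 with 0.01% Tween-20, all steps at room temperature.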
JMJD2A Tudor inh – inhibitors of human JMJD2A Tudor domain; AID 504339; Potency, µM (series often up to 114 µM), without a hit: at the top dose activity change, negative = inhibition, usual class: inhibitors; 390,000 compounds, 4.4% hits; AlphaScreen JMJD2A-Tudor / H3K4me3 peptide binding; O75164; note: potency is the fitted concentration of half-maximal effect; % is set by controls: 0 for no effect and ±100 for the full control effect; nearly all actives have a fitted effect of over 50% in size
CtBP-E1A inh – CtBP/E1A binding inhibition; AlphaScreen GST-E1A/His-CtBP binding, 1536-well; active compounds read low; activity change, % (concentration not given with the values); 340,000 compounds, 0.49% hits; in the data active = activity change below about -65%; inconclusive = mostly about -30% to -63%; note: % is set by controls: 0 for no effect and ±100 for the full control effect
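Steps: dispense buffer (Tris pH 8.0, NaCl 300 mM, TCEP 1 mM, BSA, Tween 20); add 5X protein mix (GST-E1A, His-CtBP, 125 nM each); pin 23 nL compound; 2 h at 37 °C, dark; add 5X beads (50 ug/mL); 1 h; read.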
HP1b binding inh – HP1-beta chromodomain-methylated histone interaction inhibition; AlphaScreen HP1-beta / biotin-H3K9me3 peptide binding; 390,000 compounds, 0.56% hits; Potency, µM (titrated, usually from 114 µM), inactives show at the highest dose activity change, negative = inhibition, hits mostly inhibitors; note: potency is the fitted concentration of half-maximal effect; nearly all actives have a fitted effect of over 70% in size
Target sequence (P83916 whole entry, looked up): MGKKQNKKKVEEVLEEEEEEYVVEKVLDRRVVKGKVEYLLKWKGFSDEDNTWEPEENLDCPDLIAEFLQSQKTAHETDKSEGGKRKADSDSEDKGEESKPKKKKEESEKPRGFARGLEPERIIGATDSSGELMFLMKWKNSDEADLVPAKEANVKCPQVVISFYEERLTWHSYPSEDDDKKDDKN
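AlphaScreen: HP1-beta (50 nM) preformed 30 min with biotin-H3(1-18)K9me3 peptide (50 nM) in PBS pH 7.4, 0.01% Tween-20. Compound added for 30 min at RT, then streptavidin donor/nickel chelate acceptor beads (10 ug/mL) for 30 min.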
Six1-Eya2 inh – inhibitors of human Six1/Eya2 interaction. activity change, % (test concentration not listed). AlphaScreen GST-Six1/His-Eya2 binding, biochemical; active compounds read low. Q15475+O00167. 360,000 compounds, 0.56% hits; in the data active = activity change below about -65%; inconclusive = mostly about -30% to -63%; note: % is set by controls: 0 for no effect and ±100 for the full control effect
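GST-Six1 + His-Eya2 (5X stock: 250/500 nM); Tris pH 8.0, 300 mM NaCl, 0.05% BSA, 0.02% Tween 20; GSH donor/Ni acceptor beads; 1 h 37 °C dark; AlphaScreen readout.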
Numbers without * were called inactive; ? = inconclusive; nt = no result given; [ ] = dose if it differs, or a comment. Unless noted, calls come from the whole dose curve; as a rule, active = well fitted inhibition curve with a large enough effect; inconclusive = small, poorly fitted or top-dose-only effect; inactive = no such curve, though single readings can be large or run the other way.

SMILES | G9a inh | BAZ2B inh | JMJD2A Tudor inh | CtBP-E1A inh | HP1b binding inh | Six1-Eya2 inh
O=S(=O)(c1ccc(Cl)cc1Cl)n1ccnc1 | ? | -24.6% | -8.2% | nt | 15.6% | nt
O=C(CSc1n[nH]c(-c2cccnc2)n1)Nc1ccccc1 | 12.4%[59 µM] | 11.2% | -5.1% | 10.9 | 53.0% | -1.6
O=[N+]([O-])c1cc(C(F)(F)F)cc([N+](=O)[O-])c1NCCCNc1ccc([N+](=O)[O-])c2cccnc12 | 3.55µM* | -36.8% | ? | -28.3 | -38.3% | -29.5
O=C(Nc1ccccc1)Nc1nnc(SCC(=O)N2CCCCC2)s1 | ? | -3.5% | 0.3% | nt | 99.0% | nt
O=C1c2[nH]nc(-c3ccccc3O)c2C(c2ccc(F)cc2)N1CCO (stereo not drawn) | 1.8%[59 µM] | -11.7% | -12.2% | nt | 44.9% | nt
N#Cc1c(SCC(=O)Nc2nccs2)sc2c(O)cc(=O)[nH]c12 | 31.6µM* | 15.8µM* | -34.8% | -69.8* | -4.9% | ?
CCCN(CCC)S(=O)(=O)c1ccc2c(c1)N(CC(=O)NCc1ccc(F)cc1Cl)C(=O)CS2 | -13.5%[59 µM] | -1.7% | -24.1% | nt | 45.1% | nt
C=CCNC(=O)c1cc(Cl)cc(Cl)c1 | -2.7% | -3.8% | 44.7µM* | 0.0 | -6.5% | 0.5
CCC(CC)C(=O)Nc1nnc2n1CCS2 | ? | -30.1% | -10.3% | nt | 14.4%[57 µM] | nt
CCCS(=O)(=O)N1CCN(Cc2ccco2)CC1 | 14.1µM* | 50.1µM* | ? | 6.7 | ? | 2.5
CCn1c2ccccc2c2cc(/C=N/n3cn[nH]c3=S)ccc21 | -0.4%[0.501 µM] | ? | 17.8µM* | -10.1 | -33.2% | -7.1
CCOc1ccc(-c2nnc(SCC(=O)Nc3ccc(C)cc3C)o2)cc1 | -5.5%[59 µM] | -4.2% | 79.4µM* | nt | 26.9% | nt
NC(=O)C1CCN(C(=O)c2cc3c(s2)CCCC3)CC1 | -24.1% | 24.7% | -17.0% | -0.3 | 1.6% | 3.4
COc1cc(NC(=O)CN2CCN(CC(=O)Nc3ccccc3OC)CC2)cc(OC)c1 | 44.7µM* | -0.9% | -18.1% | 0.4 | 32.7% | 2.8
Cc1ccc(-n2c(Cc3cccn3C)nnc2SCC(=O)NCc2ccc3c(c2)OCO3)cc1 | ? | 50.1µM* | ? | -21.2 | -6.3% | -20.1
O=C(Cn1c(=O)n2nc(-c3cccc(F)c3)nc2c2ccccc21)N1CCN(c2ccc(F)cc2)CC1 | -9.3%[59 µM] | 3.9% | -7.8% | nt | 40.3% | nt
CN(C)CCN=Cc1c(O)n(Cc2ccccc2)c(=O)c2ccccc12 | 56.2µM* | -31.5% | -21.6% | -9.6 | -6.2% | -4.9
COc1ccc(NC(=O)c2cc(S(=O)(=O)N3CCCCC3)cn2C)cc1Cl | -6.0%[59 µM] | 4.0% | -20.1% | nt | 14.4%[57 µM] | nt
Cc1ccc2nc(N(CCN(C)C)C(=O)c3ccc4c(c3)OCCO4)sc2c1 | 44.7µM* | ? | ? | -10.5 | 14.8% | -15.1
CCOC(=O)c1cc2c(ccn2C)n1Cc1cc(C)ccc1C | 50.1µM* | 50.1µM* | 25.1µM* | -26.8 | ? | ?
COCCCN1CCc2[nH]c(=S)[nH]c(=O)c2C1 | 35.5µM* | -36.6% | ? | 6.6 | 13.1% | -3.1
COc1ccc(CN(CCC#N)C(=S)NC(=O)c2ccccc2)cc1 | 39.8µM* | -34.5% | -32.0% | 2.0 | 20.5% | 2.1
COc1c(Cl)cccc1NC(=O)c1c(NC(=O)Cc2ccccc2)sc2c1CCCC2 | nt | nt | -9.6% | nt | nt | nt
COc1ccccc1CNC(=O)C1CCN(S(=O)(=O)c2ccc3nc4c(c(C(=O)O)c3c2)CCCC4)CC1 | nt | -14.3% | -21.9% | ? | 51.2% | ?
CCN1CCN(C(=O)c2ccc(Cl)c(S(=O)(=O)N(C)c3ccccc3)c2)CC1 | 17.8µM* | -0.8% | -8.8% | 2.5 | 13.6% | 2.8
SMILES | G9a inh | BAZ2B inh | JMJD2A Tudor inh | CtBP-E1A inh | HP1b binding inh | Six1-Eya2 inh
CC(C)COc1ccc(C(=O)NCC2(N3CCN(C)CC3)CCCCC2)cc1 | -6.3%[59 µM] | -8.3% | -8.3% | nt | 41.8% | nt
Cc1ccc(CN2C(=O)C3CCCN3c3ccc(C#N)cc32)cc1 (stereo not drawn) | 20µM* | -17.9% | nt | nt | nt | nt
CCN(c1ccccc1)S(=O)(=O)c1cc(NC(=O)CN2CCN(C)CC2)ccc1Cl | nt | nt | 0.891µM* | -4.8 | ? | 0.3
CCOc1ccc(NC(=O)NCc2ccc3c(c2)CCN3C(C)=O)cc1 | 4.4%[59 µM] | 2.0% | -8.3% | nt | 8.5%[57 µM] | nt
Cc1csc(=Nc2ccccc2)n1Cc1ccco1 | 39.8µM* | 63.1µM* | 44.7µM* | nt | ? | -9.8
COc1ccc(-n2cccc2/C=C/[N+](=O)[O-])cc1 | 39.8µM* | 35.5µM* | 44.7µM* | -6.5 | 44.7µM* | -16.7
CCc1ccc(OCC(=O)NNC(=S)NC(=O)C2CC2)c(Br)c1 | 10µM* | ? | ? | -16.3 | 10.5% | -10.5
O=C(NCC1CCCO1)c1ccc(NS(=O)(=O)c2cccs2)cc1 (stereo not drawn) | 35.5µM* | -34.0% | ? | -23.9 | 10.4% | -0.3
CN1CCc2c(c3cnc4cc(Cl)ccc4c3n2C)C1 | nt | nt | -12.3%[57.1 µM] | nt | 7.4%[57 µM] | nt
COc1ccccc1NC(=O)C1=C(C)Nc2c(C(=O)Nc3ccc(C)cc3)cnn2C1c1cccc(OC)c1OC (stereo not drawn) | 0.6%[59 µM] | -0.1%[57.1 µM] | -23.3% | nt | 7.9% | nt
COc1cc(/C=N/NC(=O)CSc2n[nH]c(=O)[nH]c2=O)cc(OC)c1O | 35.5µM* | 1.8% | -3.5% | -27.3 | 27.5% | -25.9
Cn1nnc(C(O)CN2CCOCC2)n1 (stereo not drawn) | 79.4µM* | -6.6% | 2.9% | 1.8 | 36.1% | 8.6
O=C(NCCCn1ccnc1)c1ccc(-c2ccccc2)cc1 | 15.4% | ? | -16.9% | nt | 24.3% | -0.6
O=C(Nc1nnc(SCC(=O)N2CCOCC2)s1)C1CC(=O)N(c2ccccc2)C1 (stereo not drawn) | 26.5%[59 µM] | -8.0% | -4.9% | -21.2 | 45.5% | -7.7
CC(=O)Nc1ccc(NC2=CC(=O)c3ccccc3C2=O)cc1 | 2µM* | 12.6µM* | 25.1µM* | -5.6 | -30.0% | -4.2

Source: PubChem
